# Source: ChEMBL document CHEMBL4303122, “Identification of potential treatments for COVID-19 through artificial intelligence-enabled phenomic analysis of human cells infected with SARS-CoV-2” (2020)
# The full ranking holds about 1,600 compounds; the median of “Hit score” is about 0.13, and the highest 2% start at about 0.46. Shown is part of a subset that was picked to be rich in the highest values.
# Tested on: SARS-CoV-2
# Test: Antiviral activity against SARS-CoV-2 (USA-WA1/2020 strain) measured by imaging in HRCE cells at MOI 0.4 after 96 hrs (reported as hit score from 0-1 for on-disease vs off-disease activity: scores >0.6 considered hits)
# Assay type: functional, Homo sapiens
row,Compound,Hit score
1,C[C@]12CC[C@@H]3c4ccc(O)cc4CC[C@H]3[C@@H]1CC[C@@H]2OC(=O)CCC1CCCC1 [ESTRADIOL CYPIONATE],0.1681
2,CC[C@@H](CO)NC(=O)[C@@H]1C=C2c3cccc4[nH]cc(c34)C[C@H]2N(C)C1 [METHYLERGONOVINE],0.219
3,CC(C)NC[C@@H](O)COc1cccc2ccccc12 [DEXPROPRANOLOL],0.4686
4,CN(C(=O)C(Cl)Cl)c1ccc(O)cc1 [DILOXANIDE],-0.0329
5,CO[C@H]1C(=O)[C@]2(C)[C@@H](OC)C[C@H]3OC[C@@]3(OC(C)=O)[C@H]2[C@H](OC(=O)c2ccccc2)[C@]2(O)C[C@H](OC(=O)[C@H](O)[C@@H](NC(=O)OC(C)(C)C)c3ccccc3)C(C)=C1C2(C)C [CABAZITAXEL],-0.8282
6,COC(=O)N[C@H](C(=O)N1CCC[C@H]1c1ncc(-c2ccc(-c3ccc(-c4cnc([C@@H]5CCCN5C(=O)[C@@H](NC(=O)OC)C(C)C)[nH]4)cc3)cc2)[nH]1)C(C)C,-0.06011
7,CC(SC(=O)c1cccs1)C(=O)NCC(=O)O (stereo not given) [STEPRONIN],0.2404
8,CC[C@]12CCCN3CCc4c(n(c5ccccc45)C(=O)C1)[C@@H]32 [VINBURNINE],0.1621
9,CC(C)(C)NC[C@H](O)COc1nsnc1N1CCOCC1 [TIMOLOL],0.174
10,CCCN[C@@H]1CCc2nc(N)sc2C1 [DEXPRAMIPEXOLE],0.07275
11,CCCOC(C(=O)OC1CCN(C)CC1)(c1ccccc1)c1ccccc1.Cl,0.3138
12,O=P(O)(O)C(Sc1ccc(Cl)cc1)P(=O)(O)O [TILUDRONIC ACID],0.04613
13,CCCCC(F)(F)[C@@]1(O)CC[C@H]2[C@@H](CC(=O)[C@@H]2CCCCCCC(=O)O)O1 [LUBIPROSTONE],0.08446
14,O=C(O)CCC/C=C\CC1C(O)CC(O)C1/C=C/C(O)COc1cccc(Cl)c1 (stereo not given) [CLOPROSTENOL],-0.03107
15,Cc1c(O)cccc1C(=O)N[C@@H](CSc1ccccc1)[C@H](O)CN1C[C@H]2CCCC[C@H]2C[C@H]1C(=O)NC(C)(C)C,0.1621
